Test results reported in PubChem BioAssay (NCI).
The panel holds about 79,000 compounds, 15% with a hit somewhere; the sample as a whole holds those more often. Activity calls are given as the source filed them. Rule as the data show it: active = growth inhibition above about 70%; inactive = the rest.

Assay: NCI Yeast Anticancer Drug Screen. Data for the mec2-1 strain (AID 157)
Details: S. cerevisiae mec2-1 strain, at 50.0 µM (retest, dose inferred, filed as 5.0), active compounds read high
In short: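 Readout is yeast growth inhibition, normalised to vehicle-treated controls, in the mec2-1 strain exposed to compound.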

| SMILES | growth inhibition |
| --- | --- |
| COc1ccc(N=Cc2cc(Br)cc(Br)c2O)cc1.COc1ccc(N=Cc2cc(Br)cc(Br)c2O)cc1.[Co] | 88% (active) |
| O=C(/C=C/C(=O)N1CCCC1)N1CCCC1 | 1% (inactive) |
| O=S(c1ccccc1)c1c(Cl)c(Cl)nc(Cl)c1Cl (stereo not drawn) | 99% (active) |
| CSc1nc(N)c2cnn(C3OC(CO)C(O)C3O)c2n1 (stereo not drawn) | -11% (inactive) |
| COc1cccc(C=O)c1O | 21% (inactive) |
| Cn1c(=O)c2c(ncn2CCCCOc2ccc3c(c2)[n+]([O-])nc(N)[n+]3[O-])n(C)c1=O | 23% (inactive) |
| Cn1ncc2c(Nc3cccc(Cl)c3)nc(Nc3cccc(Cl)c3)nc21 | 98% (active) |
| Cc1cc(C)n2nc(N)c(C#N)c2c1C#N | 0% (inactive) |
| COc1ccc(C2c3cc4c(cc3OC(O)C2C)OCO4)cc1 (stereo not drawn) | 49% (inactive) |
| Nc1ccccc1[S][Sn]([c]1ccccc1)([c]1ccccc1)[c]1ccccc1 | 98% (active) |
| Cn1c(Sc2ccc(-c3cccnc3)n2C)ccc1-c1cccnc1 | 92% (active) |
| Nc1nnc(-c2cc(=O)c3cc(Cl)ccc3o2)s1 | 8% (inactive) |
| COc1ccc(CNc2nc3cc(C(F)(F)F)ccc3nc2C)cc1OC | 39% (inactive) |
| CC(=O)OCC1CC2OC2CC1C (stereo not drawn) | -5% (inactive) |
| CCCCN(CCCC)CC(O)c1cc(-c2ccc(Cl)cc2)nc2cc(C)ccc12 (stereo not drawn) | 98% (active) |
| NC(=S)n1nc(-c2ccccc2)c(N=Nc2ccccc2Cl)c1-c1ccccc1 | 58% (inactive) |
| CCCCCCCCCCCCN(CCO)CCO | 96% (active) |
| CC(C)CCSc1ncnc2nc[nH]c12 | 3% (inactive) |
| O=C(c1ccccc1)c1cccc2ccccc12 | -2% (inactive) |
| O=C1C(c2c[nH]c3ccccc23)=Nc2ccc(Br)cc21 | 35% (inactive) |

| SMILES | growth inhibition |
| --- | --- |
| COc1cccc(CCCNC(=O)Cc2ccccc2CO)c1 | 5% (inactive) |
| C/C(=N\NC(=S)N1CCN(C2CCCCC2)CC1)c1ccccn1 | 76% (active) |
| CN(C)CCOC(=O)C1(CCC2CCCCC2)CCCCC1 | 17% (inactive) |
| O=c1c(Cl)cc2nc3ccccc3sc-2c1Cl | 84% (active) |
| COc1ccc2nc(NC(=O)Nc3c(Cl)cccc3Cl)sc2c1 | 99% (active) |
| Cc1c[nH]c2nc(C)n(-c3ccccc3)c(=N)c12 | -3% (inactive) |
| O=C(C1=NNC(c2ccccc2)C1C(=O)c1ccccc1)c1ccccc1 (stereo not drawn) | 65% (inactive) |
| CCOC(=O)N1CCN(C=S)CC1 | -7% (inactive) |
| COC(=O)N(C[C@@H]1C=CCCC1)c1ccccc1I | 61% (inactive) |
| N=c1ccc2c(c1)[nH]c1c3ccccc3[nH]c3cccc2c31 | 98% (active) |
| CC1(C)[C@H]2CC[C@]1(C)[C@H](OC(=O)NNC(=O)O[C@@H]1C[C@@H]3CC[C@@]1(C)C3(C)C)C2 | 59% (inactive) |
| N#CC1(C#N)C(C#N)(C#N)C12CCCCCC2 | 98% (active) |
| CCOP(=O)(OCC)OC1c2[nH]ccc2-c2cc(C(=O)OC)[nH]c2C1OC (stereo not drawn) | 10% (inactive) |
| O=[N+]([O-])/C(=C\c1cccs1)c1ccccc1 | 99% (active) |
| Cc1ccccc1NC(=O)C(=O)C(C#N)c1c(Cl)cccc1Cl (stereo not drawn) | 11% (inactive) |
| O=C1c2c(F)c(F)c(F)c(F)c2SC2=NCCN12 | 98% (active) |
| CCCC(C)OC(=O)Nc1cccc(Cl)c1 (stereo not drawn) | -7% (inactive) |
| Nc1nc(SCc2ccccc2)c2ncn(CCCl)c2n1 | 2% (inactive) |
| CCCCOC(=O)c1nc(N(CC2CCCCC2)C(=O)NC)sc1NC(=O)NC | 95% (active) |

Same assay, conditions: S. cerevisiae mec2-1 strain, at 50.0 µM, active compounds read high

| SMILES | growth inhibition |
| --- | --- |
| COc1ccc(N=Cc2cc(Br)cc(Br)c2O)cc1.COc1ccc(N=Cc2cc(Br)cc(Br)c2O)cc1.[Co] | 79.6% (active) |
| O=C(/C=C/C(=O)N1CCCC1)N1CCCC1 | 0.65% (inactive) |
| O=S(c1ccccc1)c1c(Cl)c(Cl)nc(Cl)c1Cl (stereo not drawn) | 99.6% (active) |
| CSc1nc(N)c2cnn(C3OC(CO)C(O)C3O)c2n1 (stereo not drawn) | 2.8% (inactive) |
| COc1cccc(C=O)c1O | 1.05% (inactive) |
| Cn1c(=O)c2c(ncn2CCCCOc2ccc3c(c2)[n+]([O-])nc(N)[n+]3[O-])n(C)c1=O | 51.9% (inactive) |
| Cn1ncc2c(Nc3cccc(Cl)c3)nc(Nc3cccc(Cl)c3)nc21 | 94.2% (active) |
| Cc1cc(C)n2nc(N)c(C#N)c2c1C#N | 7.85% (inactive) |
| COc1ccc(C2c3cc4c(cc3OC(O)C2C)OCO4)cc1 (stereo not drawn) | 93.5% (active) |
| Nc1ccccc1[S][Sn]([c]1ccccc1)([c]1ccccc1)[c]1ccccc1 | 98.5% (active) |
| Cn1c(Sc2ccc(-c3cccnc3)n2C)ccc1-c1cccnc1 | 98.7% (active) |
| Nc1nnc(-c2cc(=O)c3cc(Cl)ccc3o2)s1 | 20.4% (inactive) |
| COc1ccc(CNc2nc3cc(C(F)(F)F)ccc3nc2C)cc1OC | 91.3% (active) |
| CC(=O)OCC1CC2OC2CC1C (stereo not drawn) | 50.1% (inactive) |
| CCCCN(CCCC)CC(O)c1cc(-c2ccc(Cl)cc2)nc2cc(C)ccc12 (stereo not drawn) | 99.2% (active) |
| NC(=S)n1nc(-c2ccccc2)c(N=Nc2ccccc2Cl)c1-c1ccccc1 | 55.5% (inactive) |
| CCCCCCCCCCCCN(CCO)CCO | 79.3% (active) |
| CC(C)CCSc1ncnc2nc[nH]c12 | 53.5% (inactive) |
| O=C(c1ccccc1)c1cccc2ccccc12 | 43% (inactive) |
| O=C1C(c2c[nH]c3ccccc23)=Nc2ccc(Br)cc21 | 61.4% (inactive) |

| SMILES | growth inhibition |
| --- | --- |
| COc1cccc(CCCNC(=O)Cc2ccccc2CO)c1 | -55.1% (inactive) |
| C/C(=N\NC(=S)N1CCN(C2CCCCC2)CC1)c1ccccn1 | 98.7% (active) |
| CN(C)CCOC(=O)C1(CCC2CCCCC2)CCCCC1 | 30.9% (inactive) |
| O=c1c(Cl)cc2nc3ccccc3sc-2c1Cl | 6.5% (inactive) |
| COc1ccc2nc(NC(=O)Nc3c(Cl)cccc3Cl)sc2c1 | 99.3% (active) |
| Cc1c[nH]c2nc(C)n(-c3ccccc3)c(=N)c12 | 16.5% (inactive) |
| O=C(C1=NNC(c2ccccc2)C1C(=O)c1ccccc1)c1ccccc1 (stereo not drawn) | 30.6% (inactive) |
| CCOC(=O)N1CCN(C=S)CC1 | -23.3% (inactive) |
| COC(=O)N(C[C@@H]1C=CCCC1)c1ccccc1I | 91.2% (active) |
| N=c1ccc2c(c1)[nH]c1c3ccccc3[nH]c3cccc2c31 | 84% (active) |
| CC1(C)[C@H]2CC[C@]1(C)[C@H](OC(=O)NNC(=O)O[C@@H]1C[C@@H]3CC[C@@]1(C)C3(C)C)C2 | 22.4% (inactive) |
| N#CC1(C#N)C(C#N)(C#N)C12CCCCCC2 | 99.3% (active) |
| CCOP(=O)(OCC)OC1c2[nH]ccc2-c2cc(C(=O)OC)[nH]c2C1OC (stereo not drawn) | 25.9% (inactive) |
| O=[N+]([O-])/C(=C\c1cccs1)c1ccccc1 | 99.7% (active) |
| Cc1ccccc1NC(=O)C(=O)C(C#N)c1c(Cl)cccc1Cl (stereo not drawn) | 17.1% (inactive) |
| O=C1c2c(F)c(F)c(F)c(F)c2SC2=NCCN12 | 80.4% (active) |
| CCCC(C)OC(=O)Nc1cccc(Cl)c1 (stereo not drawn) | 98.2% (active) |
| Nc1nc(SCc2ccccc2)c2ncn(CCCl)c2n1 | 15.3% (inactive) |
| CCCCOC(=O)c1nc(N(CC2CCCCC2)C(=O)NC)sc1NC(=O)NC | 0.85% (inactive) |
